# Assay results taken from PubChem BioAssay (NCATS).
# Several values for one entry are separate records, joined by “and”; a condition that tells them apart may be missing. Identical values can stand only once. Inconclusive results are not listed. Activity calls are given as the source filed them. The call rests on the fitted dose curve; in most records, active means well fitted cell-killing curve with a large enough effect; inconclusive means small, poorly fitted or top-dose-only effect; inactive means flat fitted curve, though single readings scatter.
# Test: Cell Viability - LYMP2-019 (AID 973); further: nearly all actives have a fitted effect of over 55% in size;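 on activity change, negative = cytotoxicity: 0% = DMSO alone and full effect = 92 µM tetraoctylammonium bromide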
# Details: LYMP2-019 lymphoblastoid cell line viability; series mostly up to 92.2 µM; activity change, negative = cytotoxicity: at the top concentration
# From the text: NIH Chemical Genomics Center [NCGC]
# NIH Molecular Libraries Screening Centers Network [MLSCN]
# National Institutes of Environmental Health Sciences [NIEHS]
# National Toxicology Program [NTP]
# We have developed a 1536-well cell-based assay for quantitative high throughput screening (qHTS) against a number of cell lines to determine in vitro cytotoxicity of small molecules. This particular assay uses a human lymphoblastoid cell line (LYMP2-019) purchased from Coriell Institute for Medical Research.
# NCGC Assay Protocol Summary:
# The CellTiter-Glo luminescent cell viability assay (Promega) is a homogeneous method to measure the number of viable cells in culture. The end point readout of this assay is based on quantitation of intracellular ATP, an indicator of metabolic activity, using the luciferase reaction. Luciferase catalyzes the oxidation of beetle Luciferin to oxyluciferin and light in the presence of ATP. The luminescent signal is proportional to amount of ATP present.
# Using the CellTiter-Glo luminescent cell viability assay, the amount of cellular ATP was measured in the lymphoblastoid cell line with complete culture medium following compound treatment for 24 hours. The assay was performed in opaque white Kalypsys 1536-well plates. In the screen, tetraoctylammonium bromide was used as positive control. Library compounds were measured for their ability to cause acute toxicity in the cell line, as reflected by a decrease in intracellular ATP levels, in a concentration-dependent manner. […] AC50 values were determined from concentration-response data modeled with the standard Hill equation.
# qHTS protocol for CellTiter Glo lymphoblastoid cellular assay
# [Step] [Parameter] [Value] [Description]
# 1. Reagent; 5 uL; 2500 lymphoblastoid cells/well
# 2. Time; 5 hr; 37 C incubation
# 4. Controls; 23 nL; Tetraoctylammonium bromide 6.4pM to 92 uM
# 5. Time; 24 hr; 37 C incubation
# 6. Reagent; 5 uL; CellTiter Glo reagent
# 7. Time; 30 min; Room Temperature
# 8. Detection; Luminescence; Viewlux plate reader
# Keywords: cell viability, cytotoxicity, lymphoblastoid cell line, luminescence, NTPHTS, NTPHTS_NCGC, NIEHS, DSSTox, MLSMR, MLSCN, NIH Roadmap, qHTS, NCGC
# Potency means the concentration at half of the fitted maximal effect.
Structure (SMILES),"activity change, negative = cytotoxicity",Potency
O=[N+]([O-])c1ccc(F)c([N+](=O)[O-])c1,-29.7% (inactive),–
O=C(O)C(Cl)(Cl)Cl,–,inactive
CCOC(=O)c1ccccc1C(=O)OCC,–,inactive
Oc1cc(Cl)c(Cl)cc1Cl,-11.9% (inactive),–
[O]=[Cd],-14% (inactive),–
CCCCCCCCOC(=O)c1ccccc1C(=O)OCCCCCCCC,-3.04% (inactive),–
S=C=S,-0.301% (inactive),–
CCCCCl,-1.51% (inactive),–
[O]=[Cr](=[O])([OH])[O][Cr](=[O])(=[O])[OH],–,12.6 µM (active) and 10 µM (active)
COc1ccc2c(c1OC)C(=O)OC2C1c2cc3c(cc2CCN1C)OCO3 (stereo not given),-7.03% (inactive),–
COC1=CC(=O)O[C@@H](/C=C/c2ccccc2)C1,-4.64% (inactive),–
O=C1C2CC=CCC2C(=O)N1SC(Cl)(Cl)Cl (stereo not given),–,3.98 µM (active) and 5.01 µM (active)
NNC(N)=O,-8.28% (inactive),–
O=C/C=C/c1ccccc1,–,inactive
O=Cc1ccco1,-4.15% (inactive),–
ClC=C(Cl)Cl,1.25% (inactive),–
O=[N+]([O-])c1ccccc1,-7.1% (inactive),–
CC(C)Nc1ccc(Nc2ccccc2)cc1,–,25.1 µM (active)
C[C@H]1CCC[C@H](O)CCCCCc2cc(O)cc(O)c2C(=O)O1,-11.1% (inactive),–
[Cl-].[Cl-].[Hg+2],–,10 µM (active)
O=C1C=CC(=O)C=C1,–,50.1 µM (active)
ClC(Cl)(Cl)Cl,–,inactive
CC(C)(C)c1cc(O)ccc1O,–,50.1 µM (active)
O=C1CCO1,-9.49% (inactive),–
O=CC=O,-9.12% (inactive),–
Clc1ccccc1Cl,-10.5% (inactive),–
C=CCN=C=S,-1.46% (inactive),–
CC(C)CCON=O,-11.8% (inactive),–
C[C@H]1CC[C@@H]2[C@@H](C)[C@H]3[C@H](C[C@H]4[C@@H]5CC=C6CC(O[C@@H]7O[C@H](CO)[C@H](O)[C@H](O[C@@H]8O[C@H](CO)[C@@H](O)[C@H](O)[C@H]8O)[C@H]7O[C@H]7O[C@@H](C)[C@H](O)[C@@H](O)[C@H]7O)CC[C@]6(C)[C@H]5CC[C@]34C)N2C1 (stereo not given in full),–,39.8 µM (active)
ClCC1CO1 (stereo not given),-21.1% (inactive),–
